In PubChem BioAssay (NCATS):
“And” between values parts separate entries of the source, which are not always exact repeats. Equal entries are not always repeated. Records with an inconclusive call do not appear. The source holds several records for some structures; these can differ, active in one and inactive in another. The source made the active and inactive calls. Calls come from the whole dose curve; as a rule, active = well fitted curve in the direction sought with a large enough effect; inconclusive = small, poorly fitted or top-dose-only effect, or another doubt; inactive = no such curve, though single readings can be large; an effect the other way counts as inactive or inconclusive.

What was measured:
[1] = system: CRL-7250; experiment: Cytotoxic Profiling of Annotated Libraries Using Quantitative High-Throughput Screening (AID 1296008); conditions: Five cell lines viability, CellTiter-Glo ATP luminescence, 48-72 h; max response: stronger effect = lower value; note: nearly all actives have a fitted effect of over 60% in size; note: potency is the fitted concentration of half-maximal effect; for max response: % is set by controls: 0 for no effect and ±100 for the full control effect
How it was run: (§1)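 Compounds were pin-transferred onto cells and incubated 48 or 72 hr at 37 degree Celsius, 95% humidity. CellTiter-Glo was added, plates sat 10 min at room temperature, then ATP-coupled luminescence was imaged as the viability read-out.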

[2] = system: HEK293; experiment: as above; conditions: Five cell lines viability, CellTiter-Glo ATP luminescence, 48-72 h; max response: stronger effect = lower value
How it was run: as §1

[3] = system: HaCat; experiment: as above; conditions: Five cell lines viability, CellTiter-Glo ATP luminescence, 48-72 h; max response: stronger effect = lower value
How it was run: as §1

[4] = system: KB-3-1; experiment: as above; conditions: Five cell lines viability, CellTiter-Glo ATP luminescence, 48-72 h; max response: stronger effect = lower value
How it was run: as §1

[5] = system: HACAT; experiment: qHTS assay to identify novel small-molecules to repurpose for Merkel cell carcinoma treatment (AID 1296009); conditions: MCC and control cell lines, CellTiter-Glo viability, 72 h; note: nearly all actives have a fitted effect of over 60% in size; note: potency is the fitted concentration of half-maximal effect
How it was run: (§2)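 Cells exposed to NPC (8-point) and MIPE (11-point) compound dilutions for 72 hr at 37 degree celsius; viability read by CellTiter-Glo luminescence, normalized to no-cell and DMSO in-plate controls.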

[6] = system: MCC-13; experiment: as above; conditions: MCC and control cell lines, CellTiter-Glo viability, 72 h; series mostly up to 46 µM
How it was run: as §2

[7] = system: MCC-26; experiment: as above; conditions: MCC and control cell lines, CellTiter-Glo viability, 72 h; series mostly up to 46 µM
How it was run: as §2

[8] = system: MKL-1; experiment: as above; conditions: MCC and control cell lines, CellTiter-Glo viability, 72 h; series mostly up to 46 µM
How it was run: as §2

[9] = system: MKL-2; experiment: as above; conditions: MCC and control cell lines, CellTiter-Glo viability, 72 h; series mostly up to 46 µM
How it was run: as §2

[10] = system: UISO; experiment: as above; conditions: MCC and control cell lines, CellTiter-Glo viability, 72 h; series mostly up to 46 µM
How it was run: as §2

[11] = system: WaGa; experiment: as above; conditions: MCC and control cell lines, CellTiter-Glo viability, 72 h; series mostly up to 46 µM
How it was run: as §2

[12] = system: NIH3T3; experiment: Cytotoxic Profiling of Annotated Libraries Using Quantitative High-Throughput Screening (AID 1296008); conditions: Five cell lines viability, CellTiter-Glo ATP luminescence, 48-72 h; max response: stronger effect = lower value; note: nearly all actives have a fitted effect of over 60% in size; note: potency is the fitted concentration of half-maximal effect; for max response: % is set by controls: 0 for no effect and ±100 for the full control effect
How it was run: as §1

[13] = system: C33A; experiment: Primary qHTS to identify gynecologic anti-cancer compounds using libraries of approved drugs and bioactive compounds (AID 1345084); conditions: Gynecologic cancer cell panel viability, ATPlite luminescence, 48 h; series mostly up to 57.5 µM; note: nearly all actives have a fitted effect of over 55% in size; note: potency is the fitted concentration of half-maximal effect
How it was run: (§3)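 Five-concentration response, 48 h; readout is ATP-driven luciferase luminescence.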

[14] = system: CAOV3; experiment: as above; conditions: Gynecologic cancer cell panel viability, ATPlite luminescence, 48 h; series mostly up to 57.5 µM
How it was run: as §3

[15] = system: CASKI; experiment: as above; conditions: Gynecologic cancer cell panel viability, ATPlite luminescence, 48 h; series mostly up to 57.5 µM
How it was run: as §3

[16] = system: NIH3T3; experiment: qHTS assay to identify novel small-molecules to repurpose for Merkel cell carcinoma treatment (AID 1296009); conditions: MCC and control cell lines, CellTiter-Glo viability, 72 h; series mostly up to 44.8 µM; note: nearly all actives have a fitted effect of over 60% in size; note: potency is the fitted concentration of half-maximal effect
How it was run: as §2

[17] = system: HEK293T; experiment: as above; conditions: MCC and control cell lines, CellTiter-Glo viability, 72 h; at 44.8 µM (top of the series) unless noted
How it was run: as §2

[18] = system: TAB113; experiment: qHTS profiling for inhibitors of Plasmodium falciparum proliferation (AID 504749); conditions: P. falciparum in erythrocytes, SYBR Green DNA, 72 h; series mostly up to 28.7 µM
How it was run: (§4)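 P. falciparum-infected erythrocytes (0.3% parasitemia, 2.5% hematocrit final) were exposed to compounds for 72 h at 37 C in 5% CO2, then lysed with SYBR Green buffer overnight at room temperature; parasite DNA fluorescence was normalized to artemisinin and DMSO controls.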

[19] = system: TAB165; experiment: as above; conditions: P. falciparum in erythrocytes, SYBR Green DNA, 72 h; series mostly up to 28.7 µM
How it was run: as §4

[20] = system: W2; experiment: as above; conditions: P. falciparum in erythrocytes, SYBR Green DNA, 72 h; series mostly up to 28.7 µM
How it was run: as §4

[21] = at 44.8 µM (top of the series) unless noted

COc1cc(N2CCN(C)CC2)ccc1Nc1nc(N)c(C(=O)c2c(Cl)cccc2Cl)s1
active: Potency [2] 23.5 µM
inactive: max response [1] -21% | outcome [3] | max response [4] -5.11% | outcome [5, 21] | Potency [6] | Potency [7] | Potency [8] | Potency [9] | Potency [10] | Potency [11]

O=C(CCCN1CCN(c2ccc(F)cc2)CC1)NC1c2ccccc2CSc2ccccc21 (stereo not drawn)
active: Potency [1] 8.33 µM | Potency [2] 3.72 µM
inactive: max response [3] -5.32% | max response [12] -3.67% | Potency [7] | Potency [13] | Potency [14] | Potency [15]

COc1ccc(-c2nc3ccc(C4=NNC(=O)CC4C)cc3[nH]2)cc1 (stereo not drawn)
inactive: outcome [1] | max response [4] -4.82% | Potency [7] | Potency [13]
active: Potency [2] 18.8 µM and 23.1 µM
17.8 µM (active) and inactive: Potency [14]

C[C@@]1(C(=O)Nc2ccc(F)nc2)CCCN1c1nc(Nc2cc(C3CC3)[nH]n2)c2cccn2n1
inactive: max response [3] -23.7% | max response [4] -30.1% | Potency [13]
active: Potency [1] 11.8 µM and 11.6 µM | Potency [2] 3.72 µM | Potency [7] 16.6 µM | Potency [16] 4.61 µM | Potency [10] 0.0833 µM | Potency [11] 3.32 µM | Potency [15] 14.1 µM

CN(C(Cc1ccc(OS(=O)(=O)c2cccc3cnccc23)cc1)C(=O)N1CCN(c2ccccc2)CC1)S(=O)(=O)c1cccc2cnccc12 (stereo not drawn)
inactive: max response [1] 0.636% | max response [4] -3.12% | max response [12] -12.5% | Potency [6] | Potency [7] | Potency [8]
active: Potency [2] 5.26 µM | Potency [10] 7.43 µM

Cc1cccc2c1CC[C@H](CN1CCC(c3c(Cl)cccc3Cl)CC1)C[C@@H]2O
active: Potency [2] 14.6 µM
inactive: max response [1] -6.89% and 0.148% | max response [3] 1.39% | max response [4] -8.1% | max response [12] -20.2% | Potency [7] | Potency [8] | Potency [9] | Potency [11] | Potency [13] | Potency [14] | Potency [15]

O=c1[nH]nc(OCCCc2ccc(Cl)cc2)c(NCc2cccnc2)c1Br
inactive: max response [4] 3.09% | max response [12] 1.68% and -21.7% | Potency [7]
active: Potency [1] 6.51 µM | Potency [2] 3.32 µM and 7.31 µM | Potency [3] 20.9 µM | Potency [8] 23.5 µM | Potency [9] 14.8 µM

CN1C(=O)C(Cc2c[nH]c3ccccc23)NC1=S (stereo not drawn)
inactive: max response [1] 3.65% and -1.79% | outcome [3] | max response [4] 2.81% | outcome [4] | max response [12] -1.6% and -5.02% | outcome ([5]; at 17.4 µM (top of the series)) | outcome ([5]; at 44.8 µM (top of the series)) | outcome [17] | Potency [6] | Potency [7] | Potency [8] | Potency [9] | Potency [10] | Potency [11] | Potency [14] | Potency [15]

C=C[C@@H]1CN2CCC1C[C@@H]2C(O)c1ccnc2ccc(OC)cc12 (stereo partly drawn)
inactive: outcome [1] | outcome [3] | max response [4] 7.83% | max response [12] 0.497% | outcome [5, 21] | Potency [6] | Potency [7] | Potency [8] | Potency [9] | Potency [10] | Potency [11]

N#CC(c1ccc(Cl)cc1)c1c(Cl)cc(-n2ncc(=O)[nH]c2=O)cc1Cl (stereo not drawn)
inactive: Potency [18] | Potency [19] | Potency [20] | max response [1] -3.43% | outcome [3] | max response [4] 0.338% | max response [12] -0.315% | outcome [5, 21] | Potency [6] | Potency [7] | Potency [10]
active: Potency [11] 13.2 µM

CCOC(=O)N1CCN([N+]([O-])=NOc2cc(ON=[N+]([O-])N3CCN(C(=O)OCC)CC3)c([N+](=O)[O-])cc2[N+](=O)[O-])CC1
active: Potency [9] 23.5 µM
inactive: outcome [1] | outcome [3] | outcome [4] | outcome [12] | outcome [5, 21] | Potency [16]

N#CC(=C1Nc2ccccc2S1)c1ccnc(OCc2ccc(CN3CCOCC3)cc2)n1
active: Potency [8] 0.118 µM | Potency [9] 0.132 µM | Potency [10] 1.48 µM | Potency [11] 0.132 µM
inactive: max response [1] 4.11% | outcome [3] inactive; activator | max response [4] -1.84% | max response [12] -8.13% | outcome [5, 21] inactive; activator | Potency [6] | Potency [7]

CN(C)c1ccc(-c2nc3ncc(Cl)c(N4CCN(CC(=O)Nc5nccs5)CC4)c3[nH]2)cc1
active: Potency [4] 2 µM
inactive: max response [1] -24% | outcome [3] | outcome [4] | outcome [5, 21] inactive [at 17.4 µM] | Potency [6] | Potency [7] | Potency [8] | Potency [10] | Potency [11] | Potency [13] | Potency [14] | Potency [15]

CN(C)CCOc1cc(-c2cn[nH]c2)ccc1NC(=O)C1COc2ccccc2O1 (stereo not drawn)
inactive: outcome [1] | outcome [3] | max response [4] -7.59% and -3.43% | max response [12] -6.62% | outcome [5, 21] | Potency [7] | Potency [13] | Potency [14] | Potency [15]

CN[C@@H]1[C@@H](O)[C@@H](O[C@@H]2[C@@H](O)[C@H](O[C@H]3O[C@H](CN)[C@@H](O)[C@H](O)[C@@H]3O)[C@@H](N)C[C@@H]2NC(=O)[C@@H](O)CN)OC[C@]1(C)O
inactive: outcome [1] | outcome [3] | max response [4] 1.73% | outcome [12] | outcome [5, 21] | Potency [6] | Potency [7] | Potency [8] | Potency [16] | Potency [10] | Potency [11]
